# Test results reported in PubChem BioAssay (EPA / NIEHS).
# Values joined by “and” are separate entries in the source; they are usually repeats but may differ in a detail not shown here. Equal entries are not always repeated. Active and inactive are the calls of the source. How the source made its calls: active means hit-call score of the fitted dose curve at least 0.9, where 1 is the maximum; inactive means score below 0.9.
# Assay: BSK_4H_SRB: Viability Assessment in the BioMAP Diversity Plus: 4H Assay (AID 2283027);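 further: cells exposed to compound for 24 h before staining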;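 on AC50: curves fitted both ways versus DMSO so AC50 may be loss or gain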
# Conditions: primary human endothelial cells (HUVEC)
# Description: BSK_4H is a cell-based, multiplexed-readout assay that uses umbilical vein endothelium, a human vascular primary cell, with measurements taken at 24 hours after chemical dosing in a 96-well plate.BSK_4H_SRB is an assay component measured in the BSK_4H assay. It measures […] related to cell death using Sulforhodamine staining technology.Data from the assay component BSK_4H_SRB was analyzed into 1 assay endpoint. This assay endpoint, BSK_4H_SRB, was analyzed with bidirectional fitting relative to DMSO as the negative control and baseline of activity. Using a type of viability reporter, gain or loss-of-signal activity can be used to understand changes in the signaling. Furthermore, this assay endpoint can be referred to as a primary readout, because this assay has produced multiple assay endpoints where this one serves a signaling function. To generalize the intended target to other relatable targets, this assay endpoint is annotated to the cell morphology intended target family, where the subfamily is cell conformation.
# The levels of cell surface (or secreted, indicated by the prefix "s") biomarker endpoints were measured by ELISA. Overt cytotoxicity to cells in confluent adherent cultures (all systems other than the BT system) was assessed by measuring total protein levels using sulforhodamine B (SRB) staining in parallel cultures at the time of biomarker measurements, indicated as SRB endpoints. For proliferation assays for adherent cell types, individual cell types are cultured at sub-confluence and relative cell numbers quantified by SRB staining at time points optimized for each system (48 h: 3C and CASM3C systems; 72 h: BT and HDF3CGF systems; 96 h: SAg system). SRB was performed by staining cells with 0.1% SRB after fixation with 10% TCA and reading wells at 560 nm.Viability and proliferation of PBMC (T cells) was quantified by Alamar Blue reduction for the SAg and BT systems. For PBMC viability (referred to as PBMC Cytotoxicity within the assay endpoint names), cells were plated (75,000/well in a 96-well plate) and then chemical samples added for 1 h before addition of activators, SEB and TSST-1 (20 ng/mL final concentration each). Cells were incubated for 90 h. Then, Alamar Blue (20 uL/well) (Invitrogen, Cat DAL1100) was added for 6 h, and the plates were read with a fluorescence microplate reader at 546/580 nm (excitation/emission). For PBMC proliferation, cells were plated and activated as above but incubated for only 16 h prior to addition of Alamar Blue. Plates were read after 6 h.
SMILES,AC50,outcome
CCC(C)c1cc([N+](=O)[O-])cc([N+](=O)[O-])c1O (stereo not given),12.6 µM (active),
Oc1c(Cl)c(Cl)c(Cl)c(Cl)c1Cl,10.2 µM (active) and 9.07 µM (active),
COS(=O)(=O)OC,,inactive
N#Cc1ccc(N(CC(N)=O)CC(F)(F)F)cc1C(F)(F)F,,inactive
O=C(N[C@H]1CN2CCC1CC2)c1cc2ccoc2cn1,,inactive
Cc1ccc(O)c(C)c1,,inactive
CCSC(=O)N(CC)C1CCCCC1,,inactive
CCOC(=O)C(O)(c1ccc(Cl)cc1)c1ccc(Cl)cc1,32.2 µM (active),
C[C@]12CCC(=O)C=C1CC[C@@H]1[C@@H]2CC[C@]2(C)C(=O)CC[C@@H]12,,inactive
CN(C)CCO,,inactive
CCCCCCCCCC[N+](C)(C)CCCCCCCCCC,2.01 µM (active),
CCNc1nc(NC(C)C)nc(SC)n1,,inactive
CCCCCCOC(=O)c1ccccc1C(=O)OCCCCCC,,inactive
Oc1ccc(C(c2ccc(O)cc2)(C(F)(F)F)C(F)(F)F)cc1,28 µM (active),
CC(C)(O)C(=O)Nc1ccc([N+](=O)[O-])c(C(F)(F)F)c1,,inactive
Nc1ccc(-c2ccc(N)cc2)cc1,,inactive
CO/C=C(/C(=O)OC)c1ccccc1COc1cccc(C(F)(F)F)n1,7.84 µM (active),
CC(c1ccc(O)cc1)(c1ccc(O)cc1)c1ccc(O)cc1,20 µM (active),
Nn1cnnc1,,inactive
Cc1cc(O)ccc1Cl,,inactive

SMILES,AC50,outcome
C=CC(N)=O,,inactive
CCCN(CCC)N=O,,inactive
ClC1=C(Cl)[C@]2(Cl)[C@@H]3[C@@H]4C[C@@H]([C@H]5O[C@@H]45)[C@@H]3[C@@]1(Cl)C2(Cl)Cl,,inactive
ClC1=C(Cl)[C@]2(Cl)[C@@H]3[C@@H](Cl)[C@H]4O[C@H]4[C@@H]3C1(Cl)C2(Cl)Cl,,inactive
O=S(=O)(O)C(F)(F)C(F)(F)C(F)(F)C(F)(F)F,,inactive
Cc1cccc([N+](=O)[O-])c1,,inactive
O=S(=O)(O)C(F)(F)C(F)(F)C(F)(F)C(F)(F)C(F)(F)C(F)(F)F,,inactive
CCCCCCCCOC(=O)c1ccccc1C(=O)OCCCCCCCC,,inactive
c1cc2ccc3cccc4ccc(c1)c2c34,,inactive
CC(C)C(=O)OCC(C)(C)C(OC(=O)C(C)C)C(C)C (stereo not given),,inactive
Cc1cc(-c2ccc(N)c(C)c2)ccc1N,,inactive
CCOP(=S)(OCC)SCSC(C)(C)C,,inactive
Cc1cc2c3c(c1)C(c1ccccc1)=N[C@@H](NC(=O)c1ccncc1)C(=O)N3CC2,,inactive
Clc1ccc(C(Cl)(Cl)Cl)cc1,,inactive
Cc1ccccc1O,,inactive
Cc1cccc(C)c1N,,inactive
Oc1ccc(Cl)cc1Cl,,inactive
Sc1ccccc1,,inactive
Clc1ccc(C(c2ccccc2Cl)C(Cl)(Cl)Cl)cc1 (stereo not given),19.5 µM (active),
CC#Cc1cc(C)nc(Nc2ccccc2)n1,,inactive
